{
  "source": "PubChem BioAssay (NCATS)",
  "note": "The other results are listed elsewhere or left out. Records with an inconclusive call do not appear. The source made the active and inactive calls. The call rests on the fitted dose curve. Potency means the concentration at half of the fitted maximal effect.",
  "data": [
    {"system": "Chikungunya virus nsP2 protease", "assay": "Confirmatory qHTS for inhibitors of NSP2Pro chikungunya virus (CHIKV) (AID 1964105); further: nearly all actives have a fitted effect of over 75% in size", "conditions": "CHIKV nsP2 protease enzymatic activity; series mostly up to 25.5 µM", "excerpt": "PI: Natalia J. Martinez Ph.D.\nNational Center for Advancing Translational Sciences (NCATS),\nNational Institute of Health (NIH), Rockville, Maryland\nChikungunya virus (CHIKV) is a mosquito-borne RNA virus that has emerged as one of the most important global arboviral threats in the last decade. Although the first CHIKV vaccine has recently been FDA approved for use in healthy adults at increased risk, to date, there are no available antiviral drugs for CHIKV infection. CHIKV nsP2 protease plays a crucial role in the processing of the viral polypeptide precursor to release enzymes required for viral replication, thus making it a promising drug target for antiviral discovery. Here, we established a high-throughput pipeline to identify small molecule inhibitors of nsP2 proteolytic activity. The pipeline is composed of a suite of 1,536-well in vitro assays to support quantitative high-throughput (qHTS) screening campaigns. Specifically, we developed a fluorescence resonance energy transfer (FRET)-based assay using a fluorogenic peptide substrate encompassing an endogenous cleavage site and purified recombinant protease domain (nsP2pro). Using this assay, we interrogated ~37,000 small molecules, including those in drug repurposing libraries as well as chemically diverse and medicinal chemistry-friendly compounds. Hits were selected for follow-up validation against full-length nsP2 and an additional peptide. FRET-based 1,536-well assays for papain, hepatitis C virus NS3-4A, and human furin proteases were implemented to characterize compound selectivity. […] Novel compounds were identified to be potential nsP2 inhibitors and molecular docking analyses were performed to explain the binding mode of selected hits. In vitro antiviral activity was evaluated for a subset of compounds using a high-throughput CHIKV infection assay. To our knowledge, the pipeline presented here is unprecedented for CHIKV antiviral discovery research.\nPROTOCOL TABLE (as described by Inglese J, Shamu CE and Guy RK. 2007)\nSEQUENCE No. (e.g., 1, 2, 3, etc.); […] (e.g., Cells, Incubation, Reagent, etc.); VALUE; DESCRIPTION.\n1; Control / Compound; 20 nL; Echo 655 acoustic dispenser, Greiner 1536-well solid bottom black plate.\n2; Enzyme; 4 uL; BioRAPTR FRD liquid dispenser (Beckman Coulter).\n3; Incubation; 15 min; room temperature.\n4; Reagent; 4 uL; 2.5 uM Peptide 2 substrate.\n5; Incubation; 1 hr; room temperature.\n6; Detection; Fluorescence; WiewLux microplate reader (PerkinElmer), 525 nm excitation, 598/25 nm emission.\nNOTES (numbers refer to sequence numbers above).\n1.Briefly, 20 nL DMSO, positive control ZnAc (20nM final concentration), and test compounds were transferred into a 1,536-well solid bottom black plate (789176-F, Greiner One) via Echo 655 acoustic dispenser (Beckman Coulter). For primary screens, compounds were tested at 7 concentrations, 1:3 dilution points ranging from 25 uM to 34 nM. Follow-up confirmatory screens were carried out at 11 concentrations, 1:3 dilution points from 25 uM to 0.42 nM.\n2.Four uL nsP2pro enzyme mix (150 nM final concentration) in 10 mM Tris-HCl pH 8.0 with 0.01% Tween 20 assay buffer was dispensed into the plate using a BioRAPTR FRD liquid dispenser (Beckman Coulter).\n3.The plate was incubated at room temperature (protected from light) for 15 min\n4.Four microliter of peptide 2 substrate (2.5 uM final concentration) in assay buffer was added to the plate.\n5.After 1 hour, plates were immediately read on a ViewLux high-throughput CCD imager (Exposure = 10 sec, Gain = High, Speed = Slow, Binning = 2X). The above assay was also incorporated in the NCATS HTS facility41, which allowed for robotic liquid and compound dispensing, microplate handling, and fluorescence reading.\nInglese J, Shamu CE and Guy RK, Reporting data from high throughput screening of small molecule libraries, Nature Chemical Biology, 2007, 3(8): 438-441. doi.org/10.1038/nchembio0807-438.", "values": [
      {"smiles": "CCC(C)C(=O)OC1C(C)C2(O)C(C=C(CO)CC3(O)C(=O)C(C)=CC32)C2C(C)(C)C12OC(=O)C(C)C", "note": "(stereo not drawn)", "Potency": "inactive"},
      {"smiles": "Cn1nnnc1Sc1ncnc2n[nH]c(-c3cccc(S(C)(=O)=O)c3)c12", "Potency": "3.18 µM (active)"},
      {"smiles": "CCOc1ccc(NC(=O)c2c(NC(=O)Cc3ccccc3)sc3c2CCC(C)C3)cc1", "note": "(stereo not drawn)", "Potency": "7.11 µM (active)"},
      {"smiles": "CCOc1ccc(N(Cc2ccccc2)C(=O)c2nc(S(C)(=O)=O)ncc2Cl)cc1", "Potency": "3.18 µM (active)"},
      {"smiles": "C=Cc1c(C)c2cc3nc(cc4[nH]c(cc5nc(cc1[nH]2)C(C)=C5CCC(=O)O)c(CCC(=O)OC)c4C)[C@@]1(C)C3=CC=C(C(=O)OC)[C@H]1C(=O)OC", "Potency": "inactive"},
      {"smiles": "CCOc1ccc(NC(=O)c2c(NC(=O)Cc3ccccc3)sc3c2CCCCC3)cc1", "Potency": "7.98 µM (active)"},
      {"smiles": "CCc1ccccc1NC(=O)c1cnn(-c2ccc(F)cc2)c1C1CCNCC1", "Potency": "inactive"},
      {"smiles": "C=CC(=O)c1ccc2ccccc2c1", "Potency": "6.34 µM (active)"},
      {"smiles": "N#CSc1cc(SC#N)c(N)nc1N", "Potency": "0.318 µM (active)"},
      {"smiles": "O=C(O)c1cccc(-n2[nH]c(-c3ccccc3)cc2=O)c1", "Potency": "inactive"},
      {"smiles": "COC([CH2][Hg])CNC(=O)c1ccccc1OCC(=O)O", "note": "(stereo not drawn)", "Potency": "2.25 µM (active)"},
      {"smiles": "C[C@@H]1C[C@@H](O)[C@@]23CO[C@]2(CO)C[C@@H](O)CC3[C@@]12CC(c1ccoc1)OC2=O", "note": "(stereo partly drawn)", "Potency": "inactive"},
      {"smiles": "Oc1ccc(OC2CCCCO2)cc1", "note": "(stereo not drawn)", "Potency": "inactive"}
    ]}
  ]
}
